Test results from PubChem BioAssay (Tox21).
Records with an inconclusive call do not appear. Activity calls are given as the source filed them. Unless noted, the call rests on the fitted dose curve.

Key:
[1] = Nuclear factor erythroid 2-related factor 2/antioxidant responsive element (Nrf2/ARE) small molecule agonists: qHTS cell viability counter screen in human keratinocytes (AID 1919968; active means well fitted curve in the direction sought with a large enough effect in the repeat runs; an effect the other way counts as inactive or inconclusive; further: nearly all actives have a fitted effect of over 55% in size)
How it was run: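 In human HaCaT keratinocytes stably expressing an ARE-driven luciferase, compound exposure lasted 23 h at 37 C under 5% CO2. Viable cells are quantified with a protease-based fluorogenic reagent (CellTiter-Fluor) read 1 h after addition.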

[2] = Nuclear factor erythroid 2-related factor 2/antioxidant responsive element (Nrf2/ARE) small molecule agonists: luciferase reporter gene qHTS assay in human keratinocytes (AID 1919969); further: nearly all actives have a fitted effect of over 35% in size
[3] = biological target: Gonadotropin-releasing hormone receptor (Homo sapiens) (UniProt P30968); test: Human gonadotropin-releasing hormone receptor (GnRHR) small molecule agonists, calcium flux assay in GnRHR-HEK293 cells (AID 1920063); further: nearly all actives have a fitted effect of over 35% in size
Chain of Gonadotropin-releasing hormone receptor (Homo sapiens) (P30968 whole entry, looked up): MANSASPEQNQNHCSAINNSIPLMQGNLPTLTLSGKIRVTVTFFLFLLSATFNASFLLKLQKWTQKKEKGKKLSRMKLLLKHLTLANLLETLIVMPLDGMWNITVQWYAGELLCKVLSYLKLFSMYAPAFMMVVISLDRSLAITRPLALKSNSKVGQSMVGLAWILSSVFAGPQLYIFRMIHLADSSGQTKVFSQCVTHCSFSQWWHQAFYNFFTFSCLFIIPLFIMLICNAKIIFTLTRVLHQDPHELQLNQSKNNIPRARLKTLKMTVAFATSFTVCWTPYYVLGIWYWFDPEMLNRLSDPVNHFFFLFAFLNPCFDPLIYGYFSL
How it was run: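 Intracellular calcium rise is the read-out: engineered human GnRHR HEK293 cells, dye-loaded, are exposed to DMSO-dissolved compounds and fluorescence at Ex/Em 480/540 is tracked for 3 min.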

[4] = biological target: KiSS-1 receptor (Homo sapiens) (UniProt Q969F8); test: Human kisspeptin (KISS1R) small molecule agonists, calcium flux assay in KISS1R-HEK293 cells (AID 1920064; active means well fitted curve in the direction sought with a large enough effect in the repeat runs; an effect the other way counts as inactive or inconclusive)
Chain of KiSS-1 receptor (Homo sapiens) (Q969F8 whole entry, looked up): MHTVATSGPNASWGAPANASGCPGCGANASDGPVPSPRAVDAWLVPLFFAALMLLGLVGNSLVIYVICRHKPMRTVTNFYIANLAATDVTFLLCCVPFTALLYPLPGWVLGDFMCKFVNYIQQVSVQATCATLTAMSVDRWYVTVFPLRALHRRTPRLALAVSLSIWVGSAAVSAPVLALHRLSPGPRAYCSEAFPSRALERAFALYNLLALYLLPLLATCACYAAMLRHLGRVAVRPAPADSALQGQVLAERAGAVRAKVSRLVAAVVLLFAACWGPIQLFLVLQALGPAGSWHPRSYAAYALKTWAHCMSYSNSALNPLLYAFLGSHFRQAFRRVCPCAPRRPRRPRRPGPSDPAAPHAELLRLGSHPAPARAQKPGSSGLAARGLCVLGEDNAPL
How it was run: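 Concentration-response testing used 15 concentrations in triplicate on human KISS1R-expressing HEK293 cells. Calcium-dependent fluorescence (Ex/Em 480/540) was followed kinetically for 3 min after compound transfer.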

[5] = G protein-coupled receptor (GPCR) small molecule agonists, calcium flux assay: HEK293 wild type cell line counter screen (AID 1920065)
How it was run: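 Fluorescence intensity signals activation. After overnight (18 h) culture and a 1 h calcium dye load at 37 C, compounds are added by pin tool and the plate read at 480/540 nm for 3 min in 1 s steps.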

[6] = p53 small molecule agonists, cell-based qHTS assay with human liver microsomes (AID 1963577)
How it was run: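 Compounds act here after metabolic activation: human liver microsomes and NADPH, both at 0.5 mg/mL final, were co-added to p53RE-bla cells. Incubation ran 16 h at 37 C, followed by LiveBLAzer detection.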

[7] = p53 small molecule agonists, cell-based qHTS assay with rat liver microsomes (AID 1963578)
How it was run: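 Read-out is beta-lactamase reporter fluorescence (LiveBLAzer, 2 h, room temperature, dark) in p53RE-bla cells treated 16 h at 37 C with compound, rat liver microsomes and NADPH, both 0.5 mg/mL final.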

[8] = p53 small molecule agonists, cell-based qHTS assay with human liver microsomes: qHTS cell viability counter screen (AID 1963579); further: nearly all actives have a fitted effect of over 45% in size
How it was run: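 Cells carrying the p53 response-element beta-lactamase reporter are treated for 16 h at 37 C with test compounds in the presence of human liver microsomes and NADPH (both 0.5 mg/mL final); ATP-based CellTiter-Glo luminescence then reports viability.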

[9] = p53 small molecule agonists, cell-based qHTS assay with rat liver microsomes: qHTS cell viability counter screen (AID 1963580); further: nearly all actives have a fitted effect of over 45% in size
How it was run: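 Cytotoxicity counter screen: intracellular ATP read by CellTiter-Glo luminescence in the p53 reporter wells. HCT-116 p53RE-bla cells were treated for 16 h at 37 C alongside rat liver microsomes and NADPH, each 0.5 mg/mL final.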

[10] = p53 small molecule agonists, cell-based qHTS assay: qHTS cell viability counter screen (AID 1963581); further: nearly all actives have a fitted effect of over 45% in size
How it was run: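 Luminescence from CellTiter-Glo, reflecting ATP content, serves as the cytotoxicity measure; it is taken after the 2 h reporter substrate step in HCT-116 p53RE-bla cells dosed for 16 h at 37 C.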

[11] = p53 small molecule agonists, cell-based qHTS assay (AID 1963582; active means well fitted activation curve with a large enough effect in the signal ratio in the repeat runs, not every such curve was filed as active; the % refers to the signal ratio)
How it was run: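 After plating, p53RE-bla cells sat 5 h in the incubator; compounds or DMSO vehicle were pinned in; a 16 h incubation at 37 C followed; FRET substrate was added and, 2 h later at RT, fluorescence was measured.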

[12] = biological target: 5-hydroxytryptamine receptor 2A (Homo sapiens) (UniProt P28223); test: 5-hydroxytryptamine receptor 2A (HTR2A) small molecule antagonists, cell-based qHTS assay (AID 1963586); further: nearly all actives have a fitted effect of over 45% in size; further: potency means the concentration at half of the fitted maximal effect
Chain of 5-hydroxytryptamine receptor 2A (Homo sapiens) (P28223 whole entry, looked up): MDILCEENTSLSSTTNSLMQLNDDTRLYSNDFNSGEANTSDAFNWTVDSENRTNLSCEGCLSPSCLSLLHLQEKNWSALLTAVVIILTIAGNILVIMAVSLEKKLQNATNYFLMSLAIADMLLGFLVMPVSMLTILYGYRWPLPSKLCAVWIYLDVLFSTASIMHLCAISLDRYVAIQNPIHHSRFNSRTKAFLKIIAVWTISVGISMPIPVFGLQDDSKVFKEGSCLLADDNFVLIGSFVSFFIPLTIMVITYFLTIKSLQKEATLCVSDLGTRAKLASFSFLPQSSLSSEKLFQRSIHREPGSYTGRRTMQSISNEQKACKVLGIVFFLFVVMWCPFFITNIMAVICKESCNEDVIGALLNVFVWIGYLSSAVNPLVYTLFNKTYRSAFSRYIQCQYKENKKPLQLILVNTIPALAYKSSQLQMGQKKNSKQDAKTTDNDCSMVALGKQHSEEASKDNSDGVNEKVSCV
How it was run: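 CHO cells stably expressing human HTR2A were plated for 18 h at 37 C, then loaded with calcium dye for 1 h. Compounds were preincubated 5 min at room temperature before DOI (4 nM solution) was added. Kinetic fluorescence was read for 3 min.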

[13] = biological target: 5-hydroxytryptamine receptor 2A (Homo sapiens) (UniProt P28223); test: 5-hydroxytryptamine receptor 2A (HTR2A) small molecule agonists, cell-based qHTS assay (AID 1963587); further: nearly all actives have a fitted effect of over 30% in size; further: potency means the concentration at half of the fitted maximal effect
How it was run: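 Kinetic calcium-flux fluorescence (2 min, 1 sec intervals) after compound addition in agonist mode. HTR2A-CHO cells were cultured 18 h, then dye-loaded 1 h at 37 C.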

[14] = biological target: Muscarinic acetylcholine receptor M1 (Homo sapiens) (UniProt P11229); test: Cholinergic receptor muscarinic 1 (CHRM1) small molecule antagonists, cell-based qHTS assay (AID 1963588); further: nearly all actives have a fitted effect of over 40% in size
Chain of Muscarinic acetylcholine receptor M1 (Homo sapiens) (P11229 whole entry, looked up): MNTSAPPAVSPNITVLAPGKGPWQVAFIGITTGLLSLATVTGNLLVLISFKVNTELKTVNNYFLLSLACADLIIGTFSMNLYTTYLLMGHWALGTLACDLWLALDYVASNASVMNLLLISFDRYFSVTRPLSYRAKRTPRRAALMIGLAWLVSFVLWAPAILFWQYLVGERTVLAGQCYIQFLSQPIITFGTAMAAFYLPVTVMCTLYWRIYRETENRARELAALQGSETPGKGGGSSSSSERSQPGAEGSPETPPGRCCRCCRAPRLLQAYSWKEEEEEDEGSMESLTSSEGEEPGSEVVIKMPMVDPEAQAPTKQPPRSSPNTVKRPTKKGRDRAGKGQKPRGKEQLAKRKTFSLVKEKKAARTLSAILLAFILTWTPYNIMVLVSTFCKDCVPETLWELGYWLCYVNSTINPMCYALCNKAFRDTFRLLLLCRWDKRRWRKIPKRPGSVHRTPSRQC
How it was run: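 Compounds were tested at 15 concentrations in three independent runs. Dye-loaded CHRM1-CHO cells were exposed 5 min at room temperature before stimulation by acetylcholine added at 50nM. Intracellular calcium was read kinetically on FDSS for 3 min.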

[15] = biological target: Muscarinic acetylcholine receptor M1 (Homo sapiens) (UniProt P11229); test: Cholinergic receptor muscarinic 1 (CHRM1) small molecule agonists, cell-based qHTS assay (AID 1963589); further: nearly all actives have a fitted effect of over 35% in size
How it was run: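 Fluorescent calcium dye reports M1 activation in stably transfected CHO cells. Compounds, 15 concentrations, added after 1 h dye loading at 37 C; kinetic reading at 1 sec intervals.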

[16] = cAMP Responsive Elements (CRE) small molecule agonists, cell-based qHTS assay (AID 1963590)
How it was run: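 Compound exposure lasted 3 h at 37 C/5% CO2 in CRE-bla HEK 293T cells grown in assay medium with 10% dialyzed FBS and 25 mM HEPES. Reporter signal came from LiveBLAzer B/G FRET substrate, 2 h, room temperature.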

[17] = cAMP Responsive Elements (CRE) small molecule antagonists, cell-based qHTS assay (AID 1963591; active means well fitted inhibition curve with a large enough effect in the signal ratio in the repeat runs, not every such curve was filed as active; the % refers to the signal ratio)
How it was run: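 Stimulation used NKH477 at a final 0.25 uM for 3 h in compound-treated CRE-bla HEK293T cells, seeded 18 h beforehand. Reporter activity was measured with LiveBLAzer B/G FRET substrate after 2 h at room temperature.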

[18] = biological target: D(2) dopamine receptor (Homo sapiens) (UniProt P14416); test: Dopamine D2 receptor (DRD2) small molecule agonists, cell-based qHTS assay (AID 1963594); further: nearly all actives have a fitted effect of over 35% in size
Chain of D(2) dopamine receptor (Homo sapiens) (P14416 whole entry, looked up): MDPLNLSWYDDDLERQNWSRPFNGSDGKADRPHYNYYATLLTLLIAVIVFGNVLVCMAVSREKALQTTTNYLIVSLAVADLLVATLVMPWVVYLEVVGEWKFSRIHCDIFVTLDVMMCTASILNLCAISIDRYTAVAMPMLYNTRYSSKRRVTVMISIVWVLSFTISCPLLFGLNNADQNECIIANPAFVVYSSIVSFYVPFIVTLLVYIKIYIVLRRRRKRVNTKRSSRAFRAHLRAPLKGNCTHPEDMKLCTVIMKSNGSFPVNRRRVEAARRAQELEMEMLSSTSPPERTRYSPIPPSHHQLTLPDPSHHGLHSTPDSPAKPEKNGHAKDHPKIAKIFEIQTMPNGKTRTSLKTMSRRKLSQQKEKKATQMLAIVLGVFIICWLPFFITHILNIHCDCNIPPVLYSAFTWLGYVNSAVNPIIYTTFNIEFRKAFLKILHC
How it was run: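 cAMP accumulation in DRD2-HEK293 cells measured by HTRF after 1 h detection; compounds added 10 min before NKH477 (200nM […]) forskolin-analogue stimulation, 30 min at room temperature, with Ro20-1724 present at 0.1 mM final.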

[19] = biological target: D(2) dopamine receptor (Homo sapiens) (UniProt P14416); test: Dopamine D2 receptor (DRD2) small molecule antagonists, cell-based qHTS assay (AID 1963595; active means well fitted inhibition curve with a large enough effect in the signal ratio in the repeat runs, with a control signal flat; the % refers to the signal ratio)
How it was run: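 HEK293 cells stably expressing DRD2 were preincubated with 0.1 mM Ro20-1724, then with compound for 10 min at room temperature. Cells were stimulated with 200 nM NKH477 plus 12 nM quinpirole for 30 min, and cAMP was read by HTRF.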

[20] = biological target: Beta-2 adrenergic receptor (Homo sapiens) (UniProt P07550); test: Adrenergic beta2 receptor (ADRB2) small molecule antagonists, cell-based qHTS assay (AID 1963592); further: series mostly up to about 92 µM; nearly all actives have a fitted effect of over 50% in size
Chain of Beta-2 adrenergic receptor (Homo sapiens) (P07550 whole entry, looked up): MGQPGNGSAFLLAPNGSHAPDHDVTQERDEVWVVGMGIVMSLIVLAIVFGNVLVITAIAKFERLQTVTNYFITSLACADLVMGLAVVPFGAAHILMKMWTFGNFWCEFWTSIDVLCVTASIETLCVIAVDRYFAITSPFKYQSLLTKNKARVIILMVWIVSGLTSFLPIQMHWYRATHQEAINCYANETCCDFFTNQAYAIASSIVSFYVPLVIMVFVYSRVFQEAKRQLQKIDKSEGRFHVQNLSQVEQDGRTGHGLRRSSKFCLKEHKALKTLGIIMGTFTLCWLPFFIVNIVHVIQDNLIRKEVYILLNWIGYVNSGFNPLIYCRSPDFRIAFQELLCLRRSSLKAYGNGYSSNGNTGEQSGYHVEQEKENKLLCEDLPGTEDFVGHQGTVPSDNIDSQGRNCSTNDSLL
How it was run: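 Assay format: CHO-ADRB2 cells, 18-20hr seeding at 37C/5% CO2, then compound plus 1nM isoproterenol agonist mix for 0.5hr RT. Homogeneous time-resolved fluorescence cAMP detection after 1hr, expressed as 665/615 nm ratio.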

Measured: Potency

OCCCC1CCCCC1
not listed: [19] | [20]
inactive: all other assays above

C(=C\c1ccccc1)/c1ccccc1
not listed: [20]
inactive: all other assays above

C[C@H]1C[C@H](O)c2ccsc2S1(=O)=O
not listed: [20]
inactive: all other assays above

CC(C)C(=O)Nc1cccc(C2CN3CCSC3=N2)c1 (configuration not stated)
not listed: [19] | [20]
inactive: all other assays above

O=C1CC(c2ccc(Cl)cc2)CC(=O)N1
not listed: [18]
inactive: all other assays above

O=C1NC(=O)[C@@]2(CCOc3ccc(F)cc32)N1
active: [12] 818 nM | [13] 3010 nM
not listed: [18]
inactive: all other assays above
